PMC7862700, “An all-to-all approach to the identification of sequence-specific readers for epigenetic DNA modifications on cytosine”

What was measured:
Assay in all cases: DAPPL (digital affinity profiling via proximity ligation, sequencing); 10 mM Tris-HCl pH 7.5, 50 mM NaCl, 1 mM DTT, 4% glycerol, room temperature, 30 min; GST-TFs on glutathione beads, 16-mer random dsDNA library, 0.1% formaldehyde crosslink after washing; high values mean tight binding
FLI1 = target: T1, FLI1 (Homo sapiens, UniProt Q01543 1-452); conditions: protein: recombinant; tags: N-terminal GST; dsDNA, one strand shown
T1 sequence: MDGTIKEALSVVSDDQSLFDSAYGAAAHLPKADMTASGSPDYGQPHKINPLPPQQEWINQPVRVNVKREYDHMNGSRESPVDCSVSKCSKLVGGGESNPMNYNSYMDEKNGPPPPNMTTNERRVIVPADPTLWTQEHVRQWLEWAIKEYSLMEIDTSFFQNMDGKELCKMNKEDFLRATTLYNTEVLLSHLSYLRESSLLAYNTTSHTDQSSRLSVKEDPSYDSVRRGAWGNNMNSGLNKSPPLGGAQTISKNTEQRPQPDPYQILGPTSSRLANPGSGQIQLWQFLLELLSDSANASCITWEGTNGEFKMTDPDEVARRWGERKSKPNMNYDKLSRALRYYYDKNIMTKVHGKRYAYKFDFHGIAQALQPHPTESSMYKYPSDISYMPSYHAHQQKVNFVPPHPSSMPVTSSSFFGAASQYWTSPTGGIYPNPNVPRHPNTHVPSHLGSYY
Procedure, shortened: (§1)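 Human transcription factors were made in yeast as GST fusions, captured on glutathione beads and barcoded with DNA. With a tag-only sample included, the pool was incubated with 200 nmole of a random double-stranded 16-mer DNA library in Tris/NaCl/DTT/glycerol buffer at room temperature for 30 min, then crosslinked with 0.1% formaldehyde after washing, ligated by proximity, amplified and sequenced. For binding signal, each hexamer's read frequency for a factor is divided by its frequency for the tag-only sample.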

GABPA = target: T2, GABPA (Homo sapiens, UniProt Q06546 1-454); conditions: protein: recombinant; tags: N-terminal GST; dsDNA, one strand shown
T2 sequence: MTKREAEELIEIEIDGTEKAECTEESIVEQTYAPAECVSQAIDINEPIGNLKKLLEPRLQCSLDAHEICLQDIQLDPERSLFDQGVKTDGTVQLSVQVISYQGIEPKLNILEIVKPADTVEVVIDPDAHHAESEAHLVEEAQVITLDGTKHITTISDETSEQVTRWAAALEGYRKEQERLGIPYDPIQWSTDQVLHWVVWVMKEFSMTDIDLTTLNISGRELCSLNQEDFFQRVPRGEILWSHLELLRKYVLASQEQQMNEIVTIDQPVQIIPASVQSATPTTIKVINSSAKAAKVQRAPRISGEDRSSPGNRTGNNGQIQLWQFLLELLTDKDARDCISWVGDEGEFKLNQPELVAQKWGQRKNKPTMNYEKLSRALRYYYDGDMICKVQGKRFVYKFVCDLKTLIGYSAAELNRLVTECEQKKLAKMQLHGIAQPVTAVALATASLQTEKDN
Procedure, shortened: as §1

ELF1 = ELF1 (Homo sapiens, UniProt P32519 1-619); conditions: protein: recombinant; tags: N-terminal GST; dsDNA, one strand shown
ELF1, sequence (P32519 whole entry): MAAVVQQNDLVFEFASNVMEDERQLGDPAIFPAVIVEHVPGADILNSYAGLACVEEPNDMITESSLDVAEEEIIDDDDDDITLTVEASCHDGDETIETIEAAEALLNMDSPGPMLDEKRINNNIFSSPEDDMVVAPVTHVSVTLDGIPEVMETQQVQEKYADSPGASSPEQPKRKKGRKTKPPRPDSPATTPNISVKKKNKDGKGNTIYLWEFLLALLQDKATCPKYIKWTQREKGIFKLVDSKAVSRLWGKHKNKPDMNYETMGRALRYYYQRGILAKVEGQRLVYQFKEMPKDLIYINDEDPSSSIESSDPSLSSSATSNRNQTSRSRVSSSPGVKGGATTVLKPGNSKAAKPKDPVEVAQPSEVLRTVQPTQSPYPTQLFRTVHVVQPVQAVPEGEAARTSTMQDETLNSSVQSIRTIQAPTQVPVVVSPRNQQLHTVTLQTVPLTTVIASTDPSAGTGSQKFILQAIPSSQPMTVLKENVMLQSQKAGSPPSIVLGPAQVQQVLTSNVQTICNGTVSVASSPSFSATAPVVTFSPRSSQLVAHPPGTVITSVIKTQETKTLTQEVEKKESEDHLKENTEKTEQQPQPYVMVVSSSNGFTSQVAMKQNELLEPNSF
Procedure, shortened: as §1

EHF = target: T3, EHF (Homo sapiens, UniProt Q9NZC4 1-300); conditions: protein: recombinant; tags: N-terminal GST; dsDNA, one strand shown
T3 sequence: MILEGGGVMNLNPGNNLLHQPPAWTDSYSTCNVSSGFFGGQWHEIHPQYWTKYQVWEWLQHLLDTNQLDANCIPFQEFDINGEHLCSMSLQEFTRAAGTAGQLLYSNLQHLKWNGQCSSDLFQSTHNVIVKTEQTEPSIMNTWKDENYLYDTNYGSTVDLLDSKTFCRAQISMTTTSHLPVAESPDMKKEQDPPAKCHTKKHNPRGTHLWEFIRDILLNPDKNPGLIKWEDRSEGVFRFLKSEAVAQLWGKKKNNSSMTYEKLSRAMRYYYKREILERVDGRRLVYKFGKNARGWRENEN
Procedure, shortened: as §1

SPI1 = SPI1 (Homo sapiens, UniProt P17947 1-270); conditions: protein: recombinant; tags: N-terminal GST; dsDNA, one strand shown
Procedure, shortened: as §1

SPIB = SPIB (Homo sapiens, UniProt Q01892 1-262); conditions: protein: recombinant; tags: N-terminal GST; dsDNA, one strand shown
SPIB, sequence (Q01892 whole entry): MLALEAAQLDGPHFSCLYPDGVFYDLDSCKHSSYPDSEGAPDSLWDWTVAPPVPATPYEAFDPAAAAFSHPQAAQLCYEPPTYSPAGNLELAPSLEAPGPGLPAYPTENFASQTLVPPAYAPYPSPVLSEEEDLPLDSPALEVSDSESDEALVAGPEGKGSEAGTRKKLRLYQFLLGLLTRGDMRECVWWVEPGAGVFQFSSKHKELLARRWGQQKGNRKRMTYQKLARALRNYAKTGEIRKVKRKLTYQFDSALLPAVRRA
Procedure, shortened: as §1

FEV = target: T4, FEV (Homo sapiens, UniProt Q99581 1-238); conditions: protein: recombinant; tags: N-terminal GST; dsDNA, one strand shown
T4 sequence: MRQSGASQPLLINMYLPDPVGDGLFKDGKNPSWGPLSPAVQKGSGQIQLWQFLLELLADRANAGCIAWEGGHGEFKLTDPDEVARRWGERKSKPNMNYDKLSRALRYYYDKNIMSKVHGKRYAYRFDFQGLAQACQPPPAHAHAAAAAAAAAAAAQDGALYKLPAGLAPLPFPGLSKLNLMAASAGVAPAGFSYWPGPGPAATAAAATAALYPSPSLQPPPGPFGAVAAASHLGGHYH
Procedure, shortened: as §1

ETV5 = ETV5 (Homo sapiens, UniProt P41161 1-510); conditions: protein: recombinant; tags: N-terminal GST; dsDNA, one strand shown
ETV5, sequence (P41161 whole entry): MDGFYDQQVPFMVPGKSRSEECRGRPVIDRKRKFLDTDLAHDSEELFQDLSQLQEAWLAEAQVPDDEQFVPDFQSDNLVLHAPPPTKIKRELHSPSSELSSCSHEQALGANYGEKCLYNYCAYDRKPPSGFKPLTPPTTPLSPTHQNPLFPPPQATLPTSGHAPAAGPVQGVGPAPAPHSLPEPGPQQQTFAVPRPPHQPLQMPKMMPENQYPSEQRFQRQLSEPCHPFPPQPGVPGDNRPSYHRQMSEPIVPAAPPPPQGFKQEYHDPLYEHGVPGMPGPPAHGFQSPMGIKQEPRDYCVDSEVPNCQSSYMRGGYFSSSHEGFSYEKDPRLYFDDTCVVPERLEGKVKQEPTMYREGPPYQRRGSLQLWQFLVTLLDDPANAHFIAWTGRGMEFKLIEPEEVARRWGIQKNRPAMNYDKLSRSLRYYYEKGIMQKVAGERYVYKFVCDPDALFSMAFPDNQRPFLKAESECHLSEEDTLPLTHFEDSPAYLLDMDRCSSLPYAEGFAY
Procedure, shortened: as §1

HSF1 = HSF1 (Homo sapiens, UniProt Q00613 1-529); conditions: protein: recombinant; tags: N-terminal GST; chain copies: 3; dsDNA, one strand shown
HSF1, sequence (Q00613 whole entry): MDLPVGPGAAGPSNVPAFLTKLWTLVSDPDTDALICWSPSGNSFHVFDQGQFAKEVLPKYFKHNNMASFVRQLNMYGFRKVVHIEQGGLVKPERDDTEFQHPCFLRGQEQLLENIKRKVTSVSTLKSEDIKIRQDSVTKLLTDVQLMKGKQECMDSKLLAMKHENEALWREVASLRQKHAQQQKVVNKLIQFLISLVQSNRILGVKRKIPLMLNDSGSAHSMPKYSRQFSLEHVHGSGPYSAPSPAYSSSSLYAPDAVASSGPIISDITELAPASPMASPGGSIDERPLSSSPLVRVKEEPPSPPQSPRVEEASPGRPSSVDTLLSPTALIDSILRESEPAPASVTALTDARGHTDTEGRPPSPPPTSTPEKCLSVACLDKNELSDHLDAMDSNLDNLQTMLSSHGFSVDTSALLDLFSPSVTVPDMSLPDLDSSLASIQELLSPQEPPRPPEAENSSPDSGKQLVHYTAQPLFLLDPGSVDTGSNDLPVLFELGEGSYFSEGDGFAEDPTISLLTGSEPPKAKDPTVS
Procedure, shortened: as §1

SPIC = target: T5, SPIC (Homo sapiens, UniProt Q8N5J4 1-248); conditions: protein: recombinant; tags: N-terminal GST; dsDNA, one strand shown
T5 sequence: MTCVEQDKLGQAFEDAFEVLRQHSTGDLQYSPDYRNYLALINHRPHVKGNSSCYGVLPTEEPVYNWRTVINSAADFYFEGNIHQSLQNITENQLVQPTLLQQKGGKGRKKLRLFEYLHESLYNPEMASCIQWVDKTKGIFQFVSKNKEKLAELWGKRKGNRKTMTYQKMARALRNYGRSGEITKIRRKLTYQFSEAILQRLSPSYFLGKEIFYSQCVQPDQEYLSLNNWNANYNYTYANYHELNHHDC
Procedure, shortened: as §1

ELF4 = ELF4 (Homo sapiens, UniProt Q99607 1-663); conditions: protein: recombinant; tags: N-terminal GST; dsDNA, one strand shown
ELF4, sequence (Q99607 whole entry): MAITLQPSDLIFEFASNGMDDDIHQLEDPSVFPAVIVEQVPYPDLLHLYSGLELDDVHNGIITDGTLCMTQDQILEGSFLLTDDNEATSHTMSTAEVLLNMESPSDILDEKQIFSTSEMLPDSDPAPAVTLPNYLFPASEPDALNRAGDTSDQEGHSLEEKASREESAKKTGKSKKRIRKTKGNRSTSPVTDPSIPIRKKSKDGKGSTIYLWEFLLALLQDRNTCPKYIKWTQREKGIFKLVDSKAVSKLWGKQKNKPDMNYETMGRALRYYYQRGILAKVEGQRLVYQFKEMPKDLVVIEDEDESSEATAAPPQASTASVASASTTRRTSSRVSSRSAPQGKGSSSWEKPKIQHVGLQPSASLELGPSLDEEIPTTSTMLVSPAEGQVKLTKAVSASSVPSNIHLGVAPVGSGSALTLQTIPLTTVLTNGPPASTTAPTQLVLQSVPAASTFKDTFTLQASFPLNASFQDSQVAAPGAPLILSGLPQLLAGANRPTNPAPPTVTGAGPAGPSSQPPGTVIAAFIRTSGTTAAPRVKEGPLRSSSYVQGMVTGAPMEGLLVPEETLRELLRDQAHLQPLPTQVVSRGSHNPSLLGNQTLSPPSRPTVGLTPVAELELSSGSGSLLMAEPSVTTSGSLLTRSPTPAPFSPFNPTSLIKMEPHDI
Procedure, shortened: as §1

ELK4 = target: T6, ELK4 (Homo sapiens, UniProt P28324-2 1-405); conditions: protein: recombinant; tags: N-terminal GST; dsDNA, one strand shown
T6 sequence: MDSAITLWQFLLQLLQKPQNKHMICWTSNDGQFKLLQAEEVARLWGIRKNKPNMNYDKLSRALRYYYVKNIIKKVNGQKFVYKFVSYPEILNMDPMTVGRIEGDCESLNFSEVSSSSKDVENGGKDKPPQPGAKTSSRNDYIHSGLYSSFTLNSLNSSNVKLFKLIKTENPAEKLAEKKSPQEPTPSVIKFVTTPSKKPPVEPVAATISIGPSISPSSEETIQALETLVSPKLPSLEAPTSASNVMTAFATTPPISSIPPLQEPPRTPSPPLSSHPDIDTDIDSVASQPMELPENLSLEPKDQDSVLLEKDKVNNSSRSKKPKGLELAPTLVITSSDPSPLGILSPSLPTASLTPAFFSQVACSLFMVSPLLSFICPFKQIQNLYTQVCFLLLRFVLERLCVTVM
Procedure, shortened: as §1

ETV2 = target: T7, ETV2 (Homo sapiens, UniProt O00321 1-342); conditions: protein: recombinant; tags: N-terminal GST; dsDNA, one strand shown
T7 sequence: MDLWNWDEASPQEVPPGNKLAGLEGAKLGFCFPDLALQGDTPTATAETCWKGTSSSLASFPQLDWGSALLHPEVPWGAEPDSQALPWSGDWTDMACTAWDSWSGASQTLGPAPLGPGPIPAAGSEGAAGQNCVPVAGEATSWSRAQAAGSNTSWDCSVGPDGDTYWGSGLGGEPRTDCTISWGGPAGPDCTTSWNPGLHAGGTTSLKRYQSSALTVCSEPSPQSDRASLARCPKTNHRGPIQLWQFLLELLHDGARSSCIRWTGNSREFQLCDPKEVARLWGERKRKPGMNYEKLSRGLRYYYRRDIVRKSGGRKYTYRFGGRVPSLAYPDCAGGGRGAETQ
Procedure, shortened: as §1

ELF3 = target: T8, ELF3 (Homo sapiens, UniProt P78545 1-371); conditions: protein: recombinant; tags: N-terminal GST; dsDNA, one strand shown
T8 sequence: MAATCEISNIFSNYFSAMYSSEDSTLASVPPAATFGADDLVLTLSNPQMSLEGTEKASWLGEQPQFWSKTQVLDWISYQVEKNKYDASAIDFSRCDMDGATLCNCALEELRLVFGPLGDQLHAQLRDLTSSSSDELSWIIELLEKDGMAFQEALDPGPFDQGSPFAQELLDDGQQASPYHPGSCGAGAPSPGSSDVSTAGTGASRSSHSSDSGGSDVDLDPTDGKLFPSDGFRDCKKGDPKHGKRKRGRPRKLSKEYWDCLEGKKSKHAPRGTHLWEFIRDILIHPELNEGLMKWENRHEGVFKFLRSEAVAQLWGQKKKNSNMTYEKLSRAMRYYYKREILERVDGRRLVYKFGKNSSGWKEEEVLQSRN
Procedure, shortened: as §1

ETV1 = ETV1 (Homo sapiens, UniProt P50549 1-477); conditions: protein: recombinant; tags: N-terminal GST; dsDNA, one strand shown
ETV1, sequence (P50549 whole entry): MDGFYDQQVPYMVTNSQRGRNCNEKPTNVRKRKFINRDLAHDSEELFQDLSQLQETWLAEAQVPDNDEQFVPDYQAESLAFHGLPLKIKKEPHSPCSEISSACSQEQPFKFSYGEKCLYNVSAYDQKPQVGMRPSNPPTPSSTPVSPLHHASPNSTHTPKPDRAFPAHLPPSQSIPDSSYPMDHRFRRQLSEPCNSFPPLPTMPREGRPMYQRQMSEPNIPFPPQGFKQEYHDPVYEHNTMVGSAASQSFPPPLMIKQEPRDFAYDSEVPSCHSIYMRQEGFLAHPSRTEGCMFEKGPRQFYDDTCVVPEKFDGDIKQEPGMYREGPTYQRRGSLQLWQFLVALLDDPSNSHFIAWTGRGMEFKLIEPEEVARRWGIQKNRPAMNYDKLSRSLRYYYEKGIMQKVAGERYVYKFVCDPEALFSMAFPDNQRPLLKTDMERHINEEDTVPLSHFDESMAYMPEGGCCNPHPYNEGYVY
Procedure, shortened: as §1

ERG = target: T9, ERG (Homo sapiens, UniProt P11308 1-479); conditions: protein: recombinant; tags: N-terminal GST; dsDNA, one strand shown
T9 sequence: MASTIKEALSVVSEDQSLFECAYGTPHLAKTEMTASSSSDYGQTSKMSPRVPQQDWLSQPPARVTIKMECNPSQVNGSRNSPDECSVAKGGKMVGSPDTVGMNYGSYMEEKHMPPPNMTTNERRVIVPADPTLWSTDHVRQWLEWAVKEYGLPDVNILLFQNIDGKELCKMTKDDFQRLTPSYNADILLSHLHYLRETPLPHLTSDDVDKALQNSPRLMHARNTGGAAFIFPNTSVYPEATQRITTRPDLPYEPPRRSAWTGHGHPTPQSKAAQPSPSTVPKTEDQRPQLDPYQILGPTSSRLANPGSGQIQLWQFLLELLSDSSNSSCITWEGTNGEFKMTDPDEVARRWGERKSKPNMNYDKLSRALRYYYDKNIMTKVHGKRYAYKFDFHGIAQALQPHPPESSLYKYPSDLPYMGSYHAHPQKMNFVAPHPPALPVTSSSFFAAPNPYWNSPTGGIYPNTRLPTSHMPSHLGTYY
Procedure, shortened: as §1

ELK3 = target: T10, ELK3 (Homo sapiens, UniProt P41970 1-407); conditions: protein: recombinant; tags: N-terminal GST; dsDNA, one strand shown
T10 sequence: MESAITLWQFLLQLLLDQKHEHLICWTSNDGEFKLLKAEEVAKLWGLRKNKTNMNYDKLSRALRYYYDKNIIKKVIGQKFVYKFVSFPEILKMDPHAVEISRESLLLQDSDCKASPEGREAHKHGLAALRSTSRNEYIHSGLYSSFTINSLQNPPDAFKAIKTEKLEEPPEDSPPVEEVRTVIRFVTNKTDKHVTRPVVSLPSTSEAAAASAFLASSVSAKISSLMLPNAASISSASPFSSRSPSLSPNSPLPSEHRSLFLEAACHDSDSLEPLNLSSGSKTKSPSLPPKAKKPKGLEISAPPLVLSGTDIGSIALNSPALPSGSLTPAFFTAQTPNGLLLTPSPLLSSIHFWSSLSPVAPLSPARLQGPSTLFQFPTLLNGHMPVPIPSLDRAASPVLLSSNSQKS
Procedure, shortened: as §1

CRX = CRX (Homo sapiens, UniProt O43186 1-299); conditions: protein: recombinant; tags: N-terminal GST; dsDNA, one strand shown
CRX, sequence (O43186 whole entry): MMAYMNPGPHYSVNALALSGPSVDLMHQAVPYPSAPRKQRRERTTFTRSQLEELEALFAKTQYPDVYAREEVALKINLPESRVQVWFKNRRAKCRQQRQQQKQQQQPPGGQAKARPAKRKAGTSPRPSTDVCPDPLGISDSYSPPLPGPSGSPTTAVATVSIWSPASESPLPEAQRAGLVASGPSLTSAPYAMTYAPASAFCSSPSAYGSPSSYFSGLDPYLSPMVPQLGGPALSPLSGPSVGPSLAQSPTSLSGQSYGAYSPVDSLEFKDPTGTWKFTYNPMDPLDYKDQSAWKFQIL
Procedure, shortened: as §1

In the case of ATGCTG, the binding signal (FLI1) was 1.09 fold enrichment (6-mer frequency, TF over GST control), the binding signal (GABPA) was 1.07 fold enrichment (6-mer frequency, TF over GST control) and the binding signal (ELF1) was 1.13 fold enrichment (6-mer frequency, TF over GST control). For the same sequence, the binding signal (EHF) was 1.22 fold enrichment (6-mer frequency, TF over GST control), the binding signal (SPI1) was 1.07 fold enrichment (6-mer frequency, TF over GST control) and the binding signal (SPIB) was 1.05 fold enrichment (6-mer frequency, TF over GST control). The binding signal (FEV) was 1.06 fold enrichment (6-mer frequency, TF over GST control), the binding signal (ETV5) was 1.13 fold enrichment (6-mer frequency, TF over GST control) and the binding signal (HSF1) was 1.02 fold enrichment (6-mer frequency, TF over GST control). The binding signal (SPIC) was 1.14 fold enrichment (6-mer frequency, TF over GST control), the binding signal (ELF4) was 1.06 fold enrichment (6-mer frequency, TF over GST control) and the binding signal (ELK4) was 1.26 fold enrichment (6-mer frequency, TF over GST control). The binding signal (ETV2) was 1.19 fold enrichment (6-mer frequency, TF over GST control), the binding signal (ELF3) was 1.26 fold enrichment (6-mer frequency, TF over GST control) and the binding signal (ETV1) was 1.06 fold enrichment (6-mer frequency, TF over GST control).

For CATTAC, the binding signal (FLI1) was 1.09 fold enrichment (6-mer frequency, TF over GST control), the binding signal (GABPA) was 1.2 fold enrichment (6-mer frequency, TF over GST control) and the binding signal (ERG) was 1.06 fold enrichment (6-mer frequency, TF over GST control). For the same sequence, the binding signal (ELF1) was 1.17 fold enrichment (6-mer frequency, TF over GST control), the binding signal (EHF) was 1.13 fold enrichment (6-mer frequency, TF over GST control) and the binding signal (SPI1) was 1.1 fold enrichment (6-mer frequency, TF over GST control). For the same sequence, the binding signal (SPIB) was 1.17 fold enrichment (6-mer frequency, TF over GST control), the binding signal (ELK3) was 1.15 fold enrichment (6-mer frequency, TF over GST control) and the binding signal (FEV) was 1.12 fold enrichment (6-mer frequency, TF over GST control). The binding signal (ETV5) was 1.13 fold enrichment (6-mer frequency, TF over GST control), the binding signal (HSF1) was 1.02 fold enrichment (6-mer frequency, TF over GST control) and the binding signal (SPIC) was 1.05 fold enrichment (6-mer frequency, TF over GST control). The binding signal (ELF4) was 1.1 fold enrichment (6-mer frequency, TF over GST control), the binding signal (ELK4) was 1.17 fold enrichment (6-mer frequency, TF over GST control) and the binding signal (ETV2) was 1.22 fold enrichment (6-mer frequency, TF over GST control). The binding signal (ELF3) was 1.08 fold enrichment (6-mer frequency, TF over GST control), the binding signal (CRX) was 1.18 fold enrichment (6-mer frequency, TF over GST control) and the binding signal (ETV1) was 1.18 fold enrichment (6-mer frequency, TF over GST control).
